Results from PubChem BioAssay (NCATS).
Results filed as inconclusive are left out. Calls of active or inactive are those of the source. Unless noted, the call rests on the fitted dose curve; in most records, active means well fitted curve in the direction sought with a large enough effect; inconclusive means small, poorly fitted or top-dose-only effect, or another doubt; inactive means no such curve, though single readings can be large; an effect the other way counts as inactive or inconclusive.

Tests used:
[1] = target: Lysosomal acid glucosylceramidase (Homo sapiens) (UniProt P04062); assay: Glucocerebrosidase-p2 (AID 348; in the data active means potency below about 10 µM; further: potency means the concentration at half of the fitted maximal effect); conditions: purified GBA, blue fluorogenic substrate, 40 min
Lysosomal acid glucosylceramidase (Homo sapiens), sequence (P04062 whole entry, looked up): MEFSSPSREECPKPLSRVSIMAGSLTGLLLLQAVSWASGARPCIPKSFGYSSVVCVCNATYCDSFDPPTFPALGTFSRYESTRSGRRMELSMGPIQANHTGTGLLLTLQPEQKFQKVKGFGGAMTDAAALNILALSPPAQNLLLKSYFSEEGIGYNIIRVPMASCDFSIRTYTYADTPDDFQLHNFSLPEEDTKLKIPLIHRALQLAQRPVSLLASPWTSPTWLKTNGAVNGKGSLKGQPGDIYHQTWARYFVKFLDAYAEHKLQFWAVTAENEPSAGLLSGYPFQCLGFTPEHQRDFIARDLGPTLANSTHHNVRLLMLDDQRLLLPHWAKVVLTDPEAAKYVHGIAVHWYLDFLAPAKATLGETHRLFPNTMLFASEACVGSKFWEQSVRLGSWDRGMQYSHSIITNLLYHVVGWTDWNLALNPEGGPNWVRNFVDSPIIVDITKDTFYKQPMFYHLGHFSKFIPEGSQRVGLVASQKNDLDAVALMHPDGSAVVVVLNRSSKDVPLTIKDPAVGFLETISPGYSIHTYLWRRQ
Outline: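 Compounds titrated from 0.6 nM upwards against 0.2 nM enzyme in pH 5.9 citric acid/KH2PO4, taurocholate, tween-20; blue fluorogenic substrate 80 uM, 40 min room temperature, stopped and read Ex 365/Em 440 for AC50.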

[2] = AP1 Signaling Pathway (AID 357; active means well fitted curve in either direction with a large enough effect, not every such curve was filed as active;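 further: ME-180 reporter cells stimulated with EGF at its EC50 level; on the % scale 0 is the no-effect control and ±100 the full control effect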); conditions: ME-180 AP-1-bla reporter, EGF-induced, beta-lactamase ratio, 5 h; at 7.69 µM (top of the series) unless noted
Outline: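 First, ME-180 AP-1-bla cells were cultured overnight at 37 °C in low-serum Opti-MEM. Next, titrated compounds with EC50 EGF were incubated 5 hours. Finally, CCF4 was added for 2.5 hours and the 460/530 nm ratio recorded.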

[3] = target: Cytochrome P450 1A2 (Homo sapiens) (UniProt P05177); assay: p450-cyp1a2 (AID 410; calls by dose curve; further: potency means the concentration at half of the fitted maximal effect)
Cytochrome P450 1A2 (Homo sapiens), sequence (P05177 whole entry, looked up): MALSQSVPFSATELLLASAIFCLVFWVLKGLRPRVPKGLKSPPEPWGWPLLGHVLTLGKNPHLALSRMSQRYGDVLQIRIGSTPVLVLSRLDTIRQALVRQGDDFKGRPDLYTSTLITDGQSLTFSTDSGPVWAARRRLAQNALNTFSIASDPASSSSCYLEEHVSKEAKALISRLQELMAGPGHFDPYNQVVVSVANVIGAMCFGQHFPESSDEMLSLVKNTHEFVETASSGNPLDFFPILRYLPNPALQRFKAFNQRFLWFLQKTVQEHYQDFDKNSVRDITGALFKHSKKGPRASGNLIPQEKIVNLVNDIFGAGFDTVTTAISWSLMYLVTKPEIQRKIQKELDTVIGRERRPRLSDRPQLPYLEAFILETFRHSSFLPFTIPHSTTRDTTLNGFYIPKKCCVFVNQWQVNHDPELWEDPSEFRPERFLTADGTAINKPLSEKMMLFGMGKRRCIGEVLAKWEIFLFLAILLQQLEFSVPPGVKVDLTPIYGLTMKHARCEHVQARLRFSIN
Outline: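 Inhibition was calculated relative to 57 uM furafylline (full inhibition). The reaction used human CYP1A2 at 20nM with Luciferin-ME at its Km, 100uM, driven by an NADPH-regenerating system for 60 min at room temperature.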

[4] = NFAT Signaling Pathway (AID 444; active means well fitted curve in either direction with a large enough effect, not every such curve was filed as active;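 further: carbachol stimulus at about its EC50 of 1 µM final; on the % scale 0 is the no-effect control and ±100 the full control effect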); conditions: Jurkat NFAT-bla M1, carbachol, beta-lactamase ratio, 5 h; at 7.69 µM (top of the series) unless noted
Outline: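 Jurkat cells with NFAT-driven β-lactamase reporter and co-expressed M1 receptor, stimulated with carbachol (final 1 uM, ~EC50), compound titration, 5 h at 37 °C. CCF4 loaded 1 h at RT; 460/530 nm ratio gave %activity and AC50.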

[5] = Stat Signaling Pathway (AID 446; active means well fitted curve in either direction with a large enough effect, not every such curve was filed as active;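 further: ME-180 cervical cancer cells given 40 pM IL-6 alongside compound; SIE-controlled beta-lactamase reporter measured as 460/530 nm FRET emission ratio; on the % scale 0 is the no-effect control and ±100 the full control effect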); conditions: ME-180 SIE beta-lactamase reporter, IL-6 stimulated, 5 h; at 7.69 µM (top of the series) unless noted
Outline: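 Reporter line: ME-180 cervical carcinoma, SIE-beta-lactamase. Treatment: compound with 40 pM IL-6, 5 hrs, 37 C, in low-serum OPTI-MEM with 10 mM HEPES pH 7.3. Detection: 460/530 nm fluorescence.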

[6] = target: Glucocorticoid receptor (Homo sapiens) (UniProt P04150); assay: GR-GFP Redistribution (AID 450;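 active means compounds whose dose series gives a full or clear partial fitted curve of increased nuclear translocation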; further: potency means the concentration at half of the fitted maximal effect); conditions: U2OS GR-GFP nuclear translocation, laser cytometry, 2 h
Glucocorticoid receptor (Homo sapiens), sequence (P04150 whole entry, looked up, the tested form may be a part): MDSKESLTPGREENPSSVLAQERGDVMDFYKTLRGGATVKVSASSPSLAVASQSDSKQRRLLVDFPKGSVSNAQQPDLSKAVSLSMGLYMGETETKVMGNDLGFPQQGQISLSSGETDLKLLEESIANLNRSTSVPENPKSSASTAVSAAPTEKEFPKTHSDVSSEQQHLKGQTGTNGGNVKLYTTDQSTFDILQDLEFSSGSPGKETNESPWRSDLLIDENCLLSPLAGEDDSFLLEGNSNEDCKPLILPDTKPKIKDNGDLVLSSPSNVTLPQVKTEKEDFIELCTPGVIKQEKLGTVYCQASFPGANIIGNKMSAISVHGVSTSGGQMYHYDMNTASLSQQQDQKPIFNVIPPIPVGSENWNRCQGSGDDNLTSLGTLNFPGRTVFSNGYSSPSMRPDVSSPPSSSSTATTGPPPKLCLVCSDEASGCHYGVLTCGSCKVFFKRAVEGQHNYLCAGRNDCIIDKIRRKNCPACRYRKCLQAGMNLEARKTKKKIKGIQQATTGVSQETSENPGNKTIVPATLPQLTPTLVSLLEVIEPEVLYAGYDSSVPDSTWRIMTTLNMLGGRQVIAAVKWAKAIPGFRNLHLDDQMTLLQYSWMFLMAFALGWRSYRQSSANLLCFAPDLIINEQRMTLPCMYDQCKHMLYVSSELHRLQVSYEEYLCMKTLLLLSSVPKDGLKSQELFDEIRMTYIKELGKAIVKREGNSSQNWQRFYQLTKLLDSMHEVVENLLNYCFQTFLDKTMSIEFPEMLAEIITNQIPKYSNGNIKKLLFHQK

[7] = target: Glucocorticoid receptor (Homo sapiens) (UniProt P04150); assay: GR-EFC Redistribution (AID 451; calls by dose curve; further: potency means the concentration at half of the fitted maximal effect); conditions: CHO-K1 GR-EFC translocation, beta-gal luminescence, 2 h
Outline: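 CHO-K1 cells expressing nuclear EA and GR-ED fragments of b-gal; compounds titrated up to 46 uM final, 2 h at 37 C. GR nuclear translocation read as complemented b-gal luminescence after 1 h RT detection.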

[8] = target: Mitogen-activated protein kinase 10 (Mus musculus) (UniProt Q61831); assay: JNK3 AlphaScreen Assay (AID 530; active means well fitted curve in either direction with a large enough effect, not every such curve was filed as active;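 further: kinase came from lysate of stimulated human HepG2 cells; signal reports phosphorylation of biotinylated GST-cJun 1-79 at Ser73 with 10 µM ATP; on the % scale 0 is the no-effect control and ±100 the full control effect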)
Outline: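 qHTS format: compounds tested as titrations against IL-1beta/TNF-alpha-activated HepG2 lysate JNK3 with biotin-GST-cJun substrate and 10 uM ATP at room temperature. Loss of anti-phospho-cJun AlphaScreen signal indicates inhibition.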

[9] = target: Dual specificity protein kinase CLK4 (Homo sapiens) (UniProt Q9HAZ1); assay: qHTS Assay for Inhibitors of CDC-like Kinase 4 (Kinase-Glo Assay) (AID 1770); further: nearly all actives have a fitted effect of over 65% in size; further: potency means the concentration at half of the fitted maximal effect
Dual specificity protein kinase CLK4 (Homo sapiens), sequence (Q9HAZ1 whole entry, looked up): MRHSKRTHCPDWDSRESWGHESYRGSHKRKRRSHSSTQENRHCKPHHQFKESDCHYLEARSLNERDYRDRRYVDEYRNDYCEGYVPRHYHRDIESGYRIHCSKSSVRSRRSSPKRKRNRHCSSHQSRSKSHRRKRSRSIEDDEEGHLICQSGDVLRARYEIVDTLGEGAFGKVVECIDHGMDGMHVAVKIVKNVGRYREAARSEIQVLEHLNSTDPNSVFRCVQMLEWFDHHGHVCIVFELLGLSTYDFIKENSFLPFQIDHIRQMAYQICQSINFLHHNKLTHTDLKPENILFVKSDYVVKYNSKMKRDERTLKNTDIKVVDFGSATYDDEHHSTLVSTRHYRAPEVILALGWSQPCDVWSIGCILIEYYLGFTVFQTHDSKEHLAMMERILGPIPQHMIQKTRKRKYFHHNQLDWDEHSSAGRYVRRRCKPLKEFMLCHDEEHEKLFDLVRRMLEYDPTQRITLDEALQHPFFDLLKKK
Outline: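 Substrate mix (RS peptide 100 uM, ATP 1 uM) dispensed, compound pinned in, then Clk4 added to 25 nM final. Incubated 4.5 h at RT; Kinase-Glo reagent added, luminescence read after 5 min.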

[10] = target: Dual specificity protein kinase CLK4 (Homo sapiens) (UniProt Q9HAZ1); assay: qHTS Assay for Inhibitors of CDC-like Kinase 4 (ADP-Glo Assay) (AID 1771); further: nearly all actives have a fitted effect of over 70% in size; further: potency means the concentration at half of the fitted maximal effect
Outline: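 Kinase reaction: Clk4 at 25 nM, RS repeat peptide substrate at 100 uM, ATP at 1 uM, 1 hr, room temperature. Product ADP detected as luciferase signal via ADP-Glo.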

[11] = target: Dual specificity protein kinase CLK4 (Homo sapiens) (UniProt Q9HAZ1); assay: qHTS Assay for Inhibitors of CDC-like Kinase 4 (ADP-FP Assay) (AID 1795); further: nearly all actives have a fitted effect of over 60% in size; further: potency means the concentration at half of the fitted maximal effect
Outline: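 Clk4 6.25 nM; RS peptide 100 uM; ATP 1 uM; 25 mM Tris pH 7.5, 10 mM MgCl2; 1 h reaction. ADP detected via antibody/orange tracer FP displacement; TG003 positive control.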

[12] = target: Ubiquitin carboxyl-terminal hydrolase 1 (Homo sapiens) (UniProt O94782); assay: Inhibitors of USP1/UAF1: Pilot qHTS (AID 504865);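 further: rhodamine fluorescence freed from ubiquitin-rhodamine substrate followed over time; top concentration of the series differs between compounds; on the % scale 0 is the no-effect control and ±100 the full control effect; nearly all actives have a fitted effect of over 35% in size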
Ubiquitin carboxyl-terminal hydrolase 1 (Homo sapiens), sequence (O94782 whole entry, looked up): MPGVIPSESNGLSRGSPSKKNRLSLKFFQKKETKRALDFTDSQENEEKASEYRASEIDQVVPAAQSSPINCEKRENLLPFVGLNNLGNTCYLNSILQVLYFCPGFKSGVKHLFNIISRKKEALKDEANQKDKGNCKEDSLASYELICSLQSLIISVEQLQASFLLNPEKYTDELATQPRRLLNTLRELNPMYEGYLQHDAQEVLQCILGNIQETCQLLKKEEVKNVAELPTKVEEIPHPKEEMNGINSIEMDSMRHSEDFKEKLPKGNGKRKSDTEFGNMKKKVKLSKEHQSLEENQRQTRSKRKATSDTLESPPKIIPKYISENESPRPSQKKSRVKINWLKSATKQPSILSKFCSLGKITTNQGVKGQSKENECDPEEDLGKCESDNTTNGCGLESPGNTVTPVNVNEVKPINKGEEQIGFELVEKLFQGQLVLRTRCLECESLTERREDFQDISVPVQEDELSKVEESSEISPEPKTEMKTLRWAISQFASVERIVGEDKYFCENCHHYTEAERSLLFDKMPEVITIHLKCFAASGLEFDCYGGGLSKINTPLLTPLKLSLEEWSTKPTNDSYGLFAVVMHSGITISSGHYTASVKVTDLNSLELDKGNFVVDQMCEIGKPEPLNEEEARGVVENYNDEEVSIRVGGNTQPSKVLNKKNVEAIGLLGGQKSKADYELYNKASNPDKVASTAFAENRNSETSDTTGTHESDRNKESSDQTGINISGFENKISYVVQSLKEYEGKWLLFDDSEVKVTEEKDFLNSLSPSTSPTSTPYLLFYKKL
Outline: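 In 50mM HEPES pH 7.8 containing 0.5mM EDTA, 1mM TCEP, 0.1 mg/ml BSA and 0.01% Tween-20, 1nM USP1/UAF1 is exposed to compound for 15 min, then Ub-Rho (150nM final) is added and fluorescence is read over time.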

[13] = Confirmatory qHTS for small molecule stabilizers of the endoplasmic reticulum resident proteome: Secreted ER Calcium Modulated Protein (SERCaMP) assay (AID 1508628); further: nearly all actives have a fitted effect of over 40% in size; further: potency means the concentration at half of the fitted maximal effect
Outline: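 We seeded SH-SY5Y-GLuc-SERCaMP cells, added compounds (three concentrations in the primary run, eleven up to 76.6 uM in confirmation), incubated 16 h, depleted ER calcium with thapsigargin, and read luciferase 4 h later.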

[14] = target: 3',5'-cyclic-AMP phosphodiesterase 4B (Homo sapiens) (UniProt Q07343); assay: qHTS Assay for Inhibitors of PDE-IV (AID 607; active means well fitted activation curve with a large enough effect in the main read-out, with a control signal flat, not every such curve was filed as active; further: % of control where 0% means no effect)
3',5'-cyclic-AMP phosphodiesterase 4B (Homo sapiens), sequence (Q07343 whole entry, looked up): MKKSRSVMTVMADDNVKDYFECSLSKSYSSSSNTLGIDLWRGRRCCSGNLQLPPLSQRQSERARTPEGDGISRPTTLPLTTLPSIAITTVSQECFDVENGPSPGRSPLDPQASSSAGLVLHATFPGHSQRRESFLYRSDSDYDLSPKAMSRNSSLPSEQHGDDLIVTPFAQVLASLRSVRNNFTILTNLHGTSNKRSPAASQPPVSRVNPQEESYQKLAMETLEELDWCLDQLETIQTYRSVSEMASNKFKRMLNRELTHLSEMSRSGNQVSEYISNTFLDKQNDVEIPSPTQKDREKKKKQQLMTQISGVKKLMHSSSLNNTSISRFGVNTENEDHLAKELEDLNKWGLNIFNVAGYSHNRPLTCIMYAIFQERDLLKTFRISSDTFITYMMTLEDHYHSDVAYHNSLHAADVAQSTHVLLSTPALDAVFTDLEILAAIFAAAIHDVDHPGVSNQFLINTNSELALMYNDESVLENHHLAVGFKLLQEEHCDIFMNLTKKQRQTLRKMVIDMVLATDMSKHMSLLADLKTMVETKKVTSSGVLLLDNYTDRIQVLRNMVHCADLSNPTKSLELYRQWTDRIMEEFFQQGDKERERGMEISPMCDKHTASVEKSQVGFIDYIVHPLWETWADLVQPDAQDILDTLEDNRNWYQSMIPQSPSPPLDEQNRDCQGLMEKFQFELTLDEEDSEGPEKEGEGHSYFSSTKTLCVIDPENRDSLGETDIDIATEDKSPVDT
Outline: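 Cell-based read-out of cAMP via a modified cyclic nucleotide-gated channel and membrane potential dye (535/590 nm) in HEK293 cells expressing PDE4 endogenously. Compounds tested up to 22.9 uM final; 100 uM RO 20-1724 reference.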

[15] = target: Cytochrome P450 3A4 (Homo sapiens) (UniProt P08684); assay: qHTS Assay for Activators of Cytochrome P450 3A4 (AID 885); further: nearly all actives have a fitted effect of over 65% in size
Cytochrome P450 3A4 (Homo sapiens), sequence (P08684 whole entry, looked up): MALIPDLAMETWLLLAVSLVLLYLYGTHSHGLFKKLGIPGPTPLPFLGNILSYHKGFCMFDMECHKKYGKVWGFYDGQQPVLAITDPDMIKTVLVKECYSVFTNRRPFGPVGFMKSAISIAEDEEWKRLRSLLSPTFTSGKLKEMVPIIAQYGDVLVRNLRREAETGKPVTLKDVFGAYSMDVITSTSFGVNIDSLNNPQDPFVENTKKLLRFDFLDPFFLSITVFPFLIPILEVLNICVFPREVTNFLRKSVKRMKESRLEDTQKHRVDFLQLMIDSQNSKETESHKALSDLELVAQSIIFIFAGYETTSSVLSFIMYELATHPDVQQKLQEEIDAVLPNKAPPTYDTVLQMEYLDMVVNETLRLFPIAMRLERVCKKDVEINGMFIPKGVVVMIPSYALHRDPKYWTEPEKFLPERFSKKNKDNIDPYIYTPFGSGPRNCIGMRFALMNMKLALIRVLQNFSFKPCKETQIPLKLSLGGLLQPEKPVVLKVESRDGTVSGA
Outline: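 Signal was normalized against complete inhibition by 57 uM ketoconazole. The reaction used 20nM CYP3A4 with 25uM Luciferin-PPXE, 10-min compound preincubation and a 60-min NADPH-supported step at RT.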

[16] = qHTS Assay for Lipid Storage Modulators (AID 1519; calls by dose curve); conditions: Drosophila S3 cells, BODIPY lipid droplet/cell ratio, laser cytometry, cells loaded with oleic acid; for activity change, negative = inhibition: at 57.5 µM (top of the series)
Outline: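 Cells seeded at 5,000 per well were treated with compounds over a concentration series and loaded with oleic acid (400 uM, as added). Lipid droplet fluorescence (488 nm excitation, 500-530 nm channel) was read by laser-scanning cytometry and normalized to 20 uM Triacsin C.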

[17] = target: Cytochrome P450 3A4 (Homo sapiens) (UniProt P08684); assay: qHTS Assay for Inhibitors and Substrates of Cytochrome P450 3A4 (AID 884); further: potency means the concentration at half of the fitted maximal effect; nearly all actives have a fitted effect of over 50% in size
Outline: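 20 nM human CYP3A4 with 25 uM Luciferin-PPXE (at KM) in 200 mM KPO4, preincubated 10 min with compound; NADPH regeneration started a 60 min RT reaction. Luciferin detected by luminescence, normalized to 57 uM ketoconazole as full inhibition.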

[18] = Confirmation and Secondary Assay for Modulators of Hemoglobin Beta Chain Splicing at IVS2 654 locus (AID 910);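 further: HeLa cells stably carrying EGFP split by mutant beta-globin IVS2-654 intron; % of control where 0% means no effect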
Outline: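 HeLa cells stably expressing EGFP interrupted by β-globin IVS2-654 intron, seeded overnight in Opti-MEM/2% FCS, then treated 2 days at 37 °C. Restored splicing read as total peak GFP intensity per well by laser scanning cytometry (488 nm excitation, 500–520 nm emission); 500 nM antisense PNA as control.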

[19] = measured here: cell count channel max response
[20] = measured here: lipid channel max response

CN(C)c1ncc2ncc(=O)n(CCc3ccccc3)c2n1
active: Potency [3] 0.794 µM | Potency [9] 6.31 µM | Potency [10] 6.31 µM | Potency [11] 5.01 µM | Potency [13] 39.8 µM
inactive: Potency [1] > 11.4 µM | activity change, negative = inhibition [2] -21.4% | activity change, negative = inhibition [4] -10.8% | activity, negative = inhibition [5] -10.8% | Potency [6] > 9.22 µM | Potency [7] > 46 µM | outcome [8] | Potency [12]

COc1cccc(Nc2ncc3nc(-c4ccccc4)c(=O)n(C[C@H]4CCCO4)c3n2)c1
active: Potency [13] 39.8 µM
inactive: Potency [1] > 11.4 µM | activity change, negative = inhibition [4] -8.66% | activity, negative = inhibition [5] 4.51% | Potency [6] > 9.22 µM | Potency [7] > 46 µM | outcome [8] | Potency [14]

COCCn1c(=O)c(-c2ccccc2)nc2cnc(OCc3ccccc3)nc21
inactive: Potency [1] > 11.4 µM | activity change, negative = inhibition [2] -11.6% | activity change, negative = inhibition [4] 0.0505% | activity, negative = inhibition [5] -5.1% | Potency [6] > 9.22 µM | Potency [7] > 46 µM | Potency [14]
active: Potency [13] 39.8 µM

N#CCCn1c(=O)c(-c2cc(F)cc(F)c2)nc2cnc(OCc3ccccc3)nc21
active: Potency [3] 6.31 µM | Potency [13] 44.7 µM
inactive: Potency [1] > 11.4 µM | activity change, negative = inhibition [2] -10.3% | activity, negative = inhibition [5] 3.6% | Potency [6] > 9.22 µM | Potency [7] > 46 µM | Potency [14] | Potency [15]

COc1ccc(-c2nc3cnc(N4CCNCC4)nc3n(CCc3ccccc3)c2=O)cc1
-12.2%: max response [16, 20]
inactive: Potency [1] > 11.4 µM | Potency [6] > 9.22 µM | Potency [7] > 46 µM | Potency [14] | Potency [15] | activity change, negative = inhibition [16] -10.5% | Potency [13]
active: activity change, negative = inhibition [2] 111% [activator] | Potency [3] 15.8 µM
-3.35%: max response [16, 19]

c1ccc2c(N3CCNCC3)nc(-c3ccc4c(c3)OCO4)nc2c1
inactive: Potency [1] > 11.4 µM | activity change, negative = inhibition [2] 14.9% | activity change, negative = inhibition [4] 11.9% | activity, negative = inhibition [5] 7.14% | Potency [7] > 46 µM | outcome [8] | Potency [14] | Potency [15] | outcome [18] | Potency [12]
active: Potency [3] 12.6 µM | Potency [17] 7.94 µM | Potency [13] 20 µM

Cc1ccccc1-c1nc(N2CCNCC2)c2ccccc2n1
inactive: Potency [1] > 11.4 µM | activity change, negative = inhibition [2] 12.7% | activity change, negative = inhibition [4] 2.71% | activity, negative = inhibition [5] -10.4% | Potency [6] > 46 µM | Potency [7] > 46 µM | outcome [8] | Potency [15] | activity change, negative = inhibition [16] 4.63% | Potency [12]
23.8%: max response [16, 19]
27.5%: max response [16, 20]
active: Potency [3] 5.01 µM | Potency [13] 12.6 µM

N#CCCn1c(=O)c(-c2ccc(Cl)cc2)nc2cnc(OCc3ccccc3)nc21
active: Potency [3] 2 µM
8.68%: max response [16, 19]
inactive: Potency [1] > 11.4 µM | activity, negative = inhibition [5] 1.91% | Potency [6] > 9.22 µM | Potency [7] > 46 µM | outcome [8] | activity change, negative = inhibition [16] 5.27% | Potency [13]
16.3%: max response [16, 20]

COc1ccc(-c2nc3cnc(N4CCN(C)CC4)nc3n(Cc3cccc(OC)c3)c2=O)cc1
inactive: Potency [1] > 11.4 µM | Potency [6] > 9.22 µM | Potency [7] > 46 µM | Potency [14] | activity change, negative = inhibition [16] -2.59% | Potency [9] | Potency [10] | Potency [11] | Potency [12] | Potency [13]
8.4%: max response [16, 19]
2.85%: max response [16, 20]

COc1cccc(-c2ccc3ncnc(N4CCN(C)CC4)c3c2)c1
inactive: Potency [1] > 11.4 µM | activity change, negative = inhibition [4] 13% | activity, negative = inhibition [5] -6.09% | Potency [6] > 46 µM | Potency [7] > 46 µM | outcome [8] | Potency [14] | Potency [15] | activity change, negative = inhibition [16] -0.228% | Potency [12]
10.1%: max response [16, 20]
8.77%: max response [16, 19]
active: Potency [3] 3.98 µM | Potency [9] 3.55 µM | Potency [10] 3.98 µM | Potency [11] 2.24 µM | Potency [13] 39.8 µM

COc1ccc(CNc2ncnc3ccc(-c4cccc(C#N)c4)cc23)c(OC)c1
inactive: activity change, negative = inhibition [4] 16.5% | activity, negative = inhibition [5] -11.5% | Potency [6] > 46 µM | Potency [7] > 46 µM | outcome [8] | Potency [15] | activity change, negative = inhibition [16] -0.414% | Potency [11] | Potency [12]
active: Potency [3] 3.16 µM | Potency [17] 1.58 µM | Potency [13] 28.2 µM
-11.4%: max response [16, 20]
-6.85%: max response [16, 19]

N#CCCn1c(=O)c(CCc2ccccc2)nc2cnc(OCc3ccccc3)nc21
inactive: Potency [1] > 11.4 µM | activity change, negative = inhibition [2] -4.26% | activity change, negative = inhibition [4] -3.34% | activity, negative = inhibition [5] -0.503% | Potency [6] > 9.22 µM | Potency [7] > 46 µM | Potency [15]
active: Potency [3] 12.6 µM | Potency [13] 31.6 µM
